Assay results from PubChem BioAssay AID493168 (National Center for Advancing Translational Sciences (NCATS), 2011).
Inconclusive results are not listed. A call without a number means that no potency is given here. Calls of active or inactive are those of the source. Calls follow the shape of the dose curve; as a rule, active = well fitted inhibition curve with a large enough effect; inconclusive = small, poorly fitted or top-dose-only effect, or effect the other way; inactive = flat fitted curve, though single readings scatter.
Also: nearly all actives have a fitted effect of over 55% in size.
Potency is read from the fitted curve at half-maximal effect.

Each molecule was assayed against Ubiquitin carboxyl-terminal hydrolase 2 (Homo sapiens) (UniProt O75604) (assay: Confirmation Assay for Inhibitors of Ubiquitin-specific Protease USP2a Using CHOP2 as the Reporter). Conditions: USP2 core, Ub-CHOP2 coupled reporter fluorescence; series mostly up to 38.3 µM.
Chain of Ubiquitin carboxyl-terminal hydrolase 2 (Homo sapiens) (O75604 whole entry, looked up): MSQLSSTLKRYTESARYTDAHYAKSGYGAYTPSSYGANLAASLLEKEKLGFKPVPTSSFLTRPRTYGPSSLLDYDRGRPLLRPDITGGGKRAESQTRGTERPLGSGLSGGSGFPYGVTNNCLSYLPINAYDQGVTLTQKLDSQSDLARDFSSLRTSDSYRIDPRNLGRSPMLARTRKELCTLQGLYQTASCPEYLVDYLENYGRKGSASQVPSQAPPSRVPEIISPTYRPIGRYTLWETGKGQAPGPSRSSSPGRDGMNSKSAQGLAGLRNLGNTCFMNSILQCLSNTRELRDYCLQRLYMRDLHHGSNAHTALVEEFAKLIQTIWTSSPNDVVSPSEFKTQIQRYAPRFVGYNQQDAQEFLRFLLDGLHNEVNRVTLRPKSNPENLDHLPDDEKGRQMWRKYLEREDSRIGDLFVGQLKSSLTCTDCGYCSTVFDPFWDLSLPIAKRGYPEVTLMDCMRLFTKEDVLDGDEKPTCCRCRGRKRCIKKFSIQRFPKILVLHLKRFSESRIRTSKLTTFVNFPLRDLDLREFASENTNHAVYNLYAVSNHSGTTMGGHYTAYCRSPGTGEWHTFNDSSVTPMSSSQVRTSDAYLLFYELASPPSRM
Method in brief: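 Ub-CHOP2 cleavage coupled to reporter activation was read by fluorescence after 60 min at RT, with 25 nM final Ub-CHOP2 and substrate. Enzyme (10 nM final USP2 core) first sat 30 min with compound; data were normalized to NEM and fitted to concentration-response curves.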
For `FC(F)(F)C1=Nc2cccc3cccc(c23)N1`, the Potency was “inactive”. `Cn1nc(CC(=O)NCc2ccc(F)cc2)c2ccccc2c1=O` was tested, and the Potency was “inactive”. With `CCOc1cccc(NC(=O)/C(C#N)=C\c2cn(CC(=O)O)c3ccccc23)c1` the Potency was “inactive”. With `O=C(CSCc1cnn(-c2ccccc2)c1-n1cccc1)NCC1CCCO1` (configuration not stated) the Potency was “inactive”. In the case of `COc1cc(C)c(S(=O)(=O)NCc2ccc3c(c2)OCO3)cc1C`, the Potency is reported as “inactive”. `Cc1nn(CC(=O)Nc2cccc(S(N)(=O)=O)c2)c(C)c1[N+](=O)[O-]` was tested, and the Potency was “inactive”. `Cc1ccc(C(C(=O)NC2CCCC2)N2CCc3ccccc32)cc1` (configuration not stated) was tested, and the Potency was “inactive”. For `COc1cc2c(C(=O)N3CCN(c4cccc(Cl)c4)CC3)cn(CC(C)C)c(=O)c2cc1OC`, the Potency was “inactive”. `Cc1ccc(S(=O)(=O)N2[C@@H](c3ccc(C(C)(C)C)cc3)C(C(=O)O)=CC[C@H]2c2ccc(Cl)cc2)cc1` was tested, and the Potency was 14.7 µM (active). For `Cc1ccc2nc(NCCCNC(=O)c3cnccn3)c(C#N)cc2c1`, the Potency was “inactive”. `CCOC(=O)N1CCC(NC(=O)c2ccc(OC)c(CN3CC(=O)N4CCCC4C3=O)c2)CC1` (configuration not stated) was tested, and the Potency was “inactive”. With `COC(=O)c1[nH]c2ccccc2c1NC(=O)CN1CCCc2ccccc21` the Potency was “inactive”. `O=C1c2ccccc2CCC12N=NCC2c1ccc(Br)cc1` (configuration not stated) was tested, and the Potency was “inactive”. `N#CCc1ccc(NC(=O)/C=C/c2ccc([N+](=O)[O-])o2)cc1` was tested, and the Potency was “inactive”. For `O=C(COc1ccccc1)N1CCN(C(=O)Cc2ccccc2)CC1`, the Potency was “inactive”. For `COc1cc(OC)cc(-c2c(C#Cc3ccsc3)c3cc(-c4ccc(OC)c(OC)c4)ccc3n2C)c1`, the Potency was “inactive”. With `Cc1ccc(C(=O)N(c2c(C)n(C)n(-c3ccccc3)c2=O)C(C)C)cc1` the Potency was “inactive”.
